Results on 2 compounds are retold here after PubChem BioAssay (EPA / NIEHS).

The source made the active and inactive calls. The calls were made as follows: active = hit-call score of the fitted dose curve at least 0.9, where 1 is the maximum; inactive = score below 0.9.

Read-out in assay [1]: Transforming growth factor beta 1 (TGFb1), TGFB1 (gene 7040)
Nature of the assay: BSK_KF3CT_TGFb1: BioMAP Diversity Plus: KF3CT Assay for Transforming growth factor beta 1 (TGFb1) Biomarker Activity (AID 2283072). The note with it: primary human keratinocytes with fibroblasts; actives raise or lower the signal. Summed up:
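Read-out: ELISA for TGF-b1 in keratinocyte/foreskin fibroblast human skin co-culture, 24 h after dosing; bidirectional curve fit vs DMSO baseline; gain or loss of signal scored.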

Read-out in assay [2]: C-C motif chemokine 2 (Homo sapiens) (UniProt P13500)
Nature of the assay: BSK_KF3CT_MCP1: BioMAP Diversity Plus: KF3CT Assay for Monocyte Chemoattractant Protein 1 (MCP1/CCL2) Biomarker Activity (AID 2283073). The note with it: primary human keratinocytes with fibroblasts; actives raise or lower the signal. Summed up:
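Keratinocytes and foreskin fibroblasts were co-cultured, dosed with chemical, and sampled 24 h later. MCP-1 was quantified by ELISA, and the endpoint was analyzed with bidirectional fitting using DMSO as negative control.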

Read-out in assay [3]: Matrix Metallopeptidase 9 (MMP9), MMP9 (gene 4318)
Nature of the assay: BSK_KF3CT_MMP9: BioMAP Diversity Plus: KF3CT Assay for Matrix Metallopeptidase 9 (MMP9) Biomarker Activity (AID 2283074).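 Also: MMP9 protein level quantified by ELISA in the co-culture.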 The note with it: primary human keratinocytes with fibroblasts; actives raise or lower the signal. Summed up: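 MMP-9 quantified by ELISA after 24 h chemical treatment of primary human skin keratinocyte/fibroblast co-cultures; gain or loss fitted against DMSO, with parallel SRB staining (0.1% SRB, 560 nm) for overt cytotoxicity.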

Read-out in assay [4]: urokinase plasminogen activator (uPA), PLAU (gene 5328)
Nature of the assay: BSK_KF3CT_uPA: BioMAP Diversity Plus: KF3CT Assay for urokinase plasminogen activator (uPA) Biomarker Activity (AID 2283075). Particulars: primary human keratinocytes with fibroblasts; actives raise or lower the signal. In short, it runs like this:
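ELISA read-out of uPA 24 h after dosing human skin keratinocytes co-cultured with foreskin fibroblasts. Signal change fitted both ways relative to DMSO; sulforhodamine B on parallel cultures marks overt cytotoxicity.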

Read-out in assay [5]: CD40, CD40 (gene 958)
Put plainly: BSK_LPS_CD40: BioMAP Diversity Plus: LPS Assay for CD40 Biomarker Activity (AID 2283076). Particulars: primary human HUVEC with PBMC; actives raise or lower the signal. In short, it runs like this: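 CD40 signal, measured by ELISA, is fitted in both directions relative to DMSO vehicle. The system is an LPS-driven human vascular primary co-culture of endothelial cells and PBMC, sampled 24 h after compound addition.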

Read-out in assay [6]: E-selectin (Homo sapiens) (UniProt P16581)
Put plainly: BSK_LPS_Eselectin: BioMAP Diversity Plus: LPS Assay for Eselectin Biomarker Activity (AID 2283077). Particulars: primary human HUVEC with PBMC; actives raise or lower the signal. In short, it runs like this: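 Signal of E-selectin, detected by ELISA, served as the endpoint; cells were umbilical vein endothelium with PBMC, read 24 h after treatment. DMSO defined baseline, and both increases and decreases were fitted.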

Read-out in assay [7]: Interleukin-8 (IL8), CXCL8 (gene 3576)
Put plainly: BSK_LPS_IL8: BioMAP Diversity Plus: LPS Assay for Interleukin-8 (IL8) Biomarker Activity (AID 2283078). Particulars: primary human HUVEC with PBMC; actives raise or lower the signal. In short, it runs like this:
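Endothelial cells and PBMC from human donors are co-cultured, treated with chemicals and LPS, then assayed for IL-8 by ELISA after 24 h. Parallel SRB staining (0.1% SRB after 10% TCA fixation, 560 nm) flags cytotoxicity.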

Assay [8] in a line: BSK_LPS_SRB: Viability Assessment in the BioMAP Diversity Plus: LPS Assay (AID 2283079).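 Also: total protein by sulforhodamine B absorbance as a cytotoxicity measure; measured one day after compound addition; fitted in both directions against DMSO so loss or gain of signal counts.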 Particulars: primary human HUVEC with PBMC. In short, it runs like this:
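Overt cytotoxicity was gauged by sulforhodamine B total-protein staining in a primary human vascular endothelial and mononuclear cell co-culture 24 h post-dosing. Activity was fitted in both directions relative to DMSO.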

Read-out in assay [9]: Interleukin-1 alpha (IL1a), IL1A (gene 3552)
Put plainly: BSK_LPS_IL1a: BioMAP Diversity Plus: LPS Assay for Interleukin-1 alpha (IL1a) Biomarker Activity (AID 2283080). Particulars: primary human HUVEC with PBMC; actives raise or lower the signal. In short, it runs like this: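 Measured: IL-1 alpha via ELISA at 24 h in LPS-activated human umbilical vein endothelium–PBMC co-culture. Baseline: DMSO, bidirectional fitting.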

Read-out in assay [10]: Monocyte Chemoattractant Protein-1 (MCP1), CCL2 (gene 6347)
Nature of the assay: BSK_LPS_MCP1: BioMAP Diversity Plus: LPS Assay for Monocyte Chemoattractant Protein-1 (MCP1) Biomarker Activity (AID 2283081).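 Also: secreted MCP-1 protein quantified by ELISA in culture supernatant.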 The note with it: primary human HUVEC with PBMC; actives raise or lower the signal. Summed up: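 LPS-stimulated HUVEC/PBMC co-culture; chemical, 24 h; MCP-1 by ELISA; bidirectional fit vs DMSO; cytotoxicity via SRB (0.1% stain, 10% TCA fix, 560 nm) in parallel wells.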

Assay [11] is described as follows: BSK_LPS_PGE2: BioMAP Diversity Plus: LPS Assay for Prostaglandin E2 (PGE2) Biomarker Activity (AID 2283082).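 As to AC50: secreted prostaglandin E2 measured by ELISA in LPS-stimulated co-culture.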 Particulars: primary human HUVEC with PBMC; actives raise or lower the signal. In short, it runs like this:
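ELISA read-out of PGE2 from human umbilical vein endothelial cells co-cultured with peripheral blood mononuclear cells under LPS, 24 h post-dose. Gain or loss of signal scored relative to DMSO baseline.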

Read-out in assay [12]: Macrophage colony-stimulating factor (MCSF), CSF1 (gene 1435)
Put plainly: BSK_LPS_MCSF: BioMAP Diversity Plus: LPS Assay for Macrophage colony-stimulating factor (MCSF) Biomarker Activity (AID 2283083). The note with it: primary human HUVEC with PBMC; actives raise or lower the signal. In short, it runs like this:
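Compound is added to a human vascular primary co-culture of umbilical vein endothelium and blood mononuclear cells. After 24 h, M-CSF is quantified by ELISA. Signal changes are fitted in both directions against DMSO.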

Read-out in assay [13]: Tissue Factor, F3 (gene 2152)
Nature of the assay: BSK_LPS_TissueFactor: BioMAP Diversity Plus: LPS Assay for Tissue Factor Biomarker Activity (AID 2283084). The note with it: primary human HUVEC with PBMC; actives raise or lower the signal. In short, it runs like this:
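In this co-culture system of umbilical vein endothelium with PBMC, stimulated with LPS, cell-surface CD142 is detected by ELISA at 24 h. Endpoint values derive from bidirectional fitting, DMSO serving as baseline.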

Read-out in assay [14]: Tumor necrosis factor (Homo sapiens) (UniProt P01375)
Put plainly: BSK_LPS_TNFa: BioMAP Diversity Plus: LPS Assay for Tumour Necrosis Factor alpha (TNFa) Biomarker Activity (AID 2283085). Particulars: primary human HUVEC with PBMC; actives raise or lower the signal. Summed up: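 HUVEC/PBMC co-culture, LPS-stimulated; 24 h post-dose; TNFa by ELISA; gain or loss of signal fitted bidirectionally vs DMSO baseline.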

Read-out in assay [15]: Vascular cell adhesion molecule 1 (VCAM1), VCAM1 (gene 7412)
Put plainly: BSK_LPS_VCAM1: BioMAP Diversity Plus: LPS Assay for Vascular cell adhesion molecule 1 (VCAM1) Biomarker Activity (AID 2283086). The note with it: primary human HUVEC with PBMC; actives raise or lower the signal. In short, it runs like this: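 ELISA read-out of VCAM-1 at 24 h post-dosing in an LPS-driven HUVEC/PBMC primary human co-culture; gain or loss of signal fitted bidirectionally against DMSO baseline. Cytotoxicity tracked in parallel cultures by SRB total-protein staining.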

Read-out in assay [16]: CD40, CD40 (gene 958)
Put plainly: BSK_SAg_CD40: BioMAP Diversity Plus: SAg Assay for CD40 Biomarker Activity (AID 2283088). Particulars: primary human HUVEC with PBMC; actives raise or lower the signal. Summed up: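 Fluorescence ELISA read-out of CD40 from umbilical vein endothelium plus peripheral blood mononuclear cells, sampled 24 h after dosing. Values come from bidirectional curve fitting with DMSO as baseline.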

Read-out in another assay: CD69, CD69 (gene 969)
Nature of the assay: BSK_SAg_CD69: BioMAP Diversity Plus: SAg Assay for CD69 Biomarker Activity (AID 2283089).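 Also: cell surface CD69 protein quantified by ELISA with fluorescence detection.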 Particulars: primary human HUVEC with PBMC; actives raise or lower the signal. In short, it runs like this: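 ELISA, fluorescence read-out: CD69 on human umbilical vein endothelial cell + PBMC co-culture, 24 h post-dosing. Gain or loss of signal fitted bidirectionally against DMSO baseline.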

Read-out in assay [17]: Monocyte Chemoattractant Protein-1 (MCP1), CCL2 (gene 6347)
Nature of the assay: BSK_SAg_MCP1: BioMAP Diversity Plus: SAg Assay for Monocyte Chemoattractant Protein-1 (MCP1) Biomarker Activity (AID 2283090). Particulars: primary human HUVEC with PBMC; actives raise or lower the signal. In short, it runs like this:
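Values derive from bidirectional fitting of ELISA-measured MCP1 against DMSO controls. Readings were taken 24 h after dosing human vascular endothelial cells co-cultured with peripheral blood mononuclear cells under superantigen stimulation.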

Read-out in assay [18]: E-selectin (Homo sapiens) (UniProt P16581)
Put plainly: BSK_SAg_Eselectin: BioMAP Diversity Plus: SAg Assay for Eselectin Biomarker Activity (AID 2283091). Particulars: primary human HUVEC with PBMC; actives raise or lower the signal. In short, it runs like this:
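Primary human endothelial cells and peripheral blood mononuclear cells were co-cultured and exposed to chemical for 24 hours. E-selectin levels were then quantified by ELISA, with bidirectional curve fitting normalised to DMSO controls.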

Read-out in a further assay: CD38, CD38 (gene 952)
Nature of the assay: BSK_SAg_CD38: BioMAP Diversity Plus: SAg Assay for CD38 Biomarker Activity (AID 2283087). The note with it: primary human HUVEC with PBMC; actives raise or lower the signal. Summed up:
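Measures CD38 on a human endothelial/PBMC co-culture driven by SEB and TSST-1, 24 h after compound exposure, using ELISA with fluorescence detection; DMSO defines baseline for bidirectional curve fitting.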

E-selectin (Homo sapiens), sequence (P16581 whole entry, looked up): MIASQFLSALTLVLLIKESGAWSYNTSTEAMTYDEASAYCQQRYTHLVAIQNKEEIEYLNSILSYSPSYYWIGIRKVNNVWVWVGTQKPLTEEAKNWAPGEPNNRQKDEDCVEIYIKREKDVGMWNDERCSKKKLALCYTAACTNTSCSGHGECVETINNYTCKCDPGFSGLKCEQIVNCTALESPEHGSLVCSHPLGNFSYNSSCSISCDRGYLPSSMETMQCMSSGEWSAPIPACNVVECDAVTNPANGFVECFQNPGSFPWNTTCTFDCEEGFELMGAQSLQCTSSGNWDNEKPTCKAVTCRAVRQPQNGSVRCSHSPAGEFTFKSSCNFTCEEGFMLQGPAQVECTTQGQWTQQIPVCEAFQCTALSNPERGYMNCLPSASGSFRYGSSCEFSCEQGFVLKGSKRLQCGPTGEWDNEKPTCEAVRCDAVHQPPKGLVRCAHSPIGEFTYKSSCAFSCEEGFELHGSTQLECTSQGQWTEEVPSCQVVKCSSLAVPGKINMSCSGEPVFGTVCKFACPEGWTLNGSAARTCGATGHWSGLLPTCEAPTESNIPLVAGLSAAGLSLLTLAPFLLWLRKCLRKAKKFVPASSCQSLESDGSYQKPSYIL
Tumor necrosis factor (Homo sapiens), sequence (P01375 whole entry, looked up): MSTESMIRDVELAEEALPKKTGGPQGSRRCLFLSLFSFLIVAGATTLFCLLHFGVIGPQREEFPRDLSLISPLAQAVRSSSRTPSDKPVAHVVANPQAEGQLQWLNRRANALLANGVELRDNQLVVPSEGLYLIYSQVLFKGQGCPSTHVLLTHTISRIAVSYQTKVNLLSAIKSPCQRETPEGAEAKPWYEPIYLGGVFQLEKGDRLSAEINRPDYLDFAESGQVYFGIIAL

What is called AC50 is the concentration giving half of the maximal activity seen. Turning to `c1ccc(Sc2ccccc2)cc1`, the AC50 in assay [1] is 32 µM (active); in assay [2] it was 32.8 µM (active); in assay [3], 32.7 µM (active); in assay [4], 33.1 µM (active); in assay [6] it was 33.1 µM (active); in assay [7], 20 µM (active). In addition, the AC50 in [8] was 32.2 µM (active); in [9], 33.8 µM (active); in assay [10], 20 µM (active); in assay [12], 35.6 µM (active); in [13], 37 µM (active); in assay [15], 31.6 µM (active). In addition, the AC50 with CD40, CD40 (gene 958) [16] is 32.3 µM (active); with CD69, CD69 (gene 969), 29.7 µM (active); in assay [17], 8 µM (active); in assay [18] it was 30.2 µM (active). Moreover, the outcome in the assay with CD40, CD40 (gene 958) [5] is “inactive”; in assay [11], “inactive”; in [14], “inactive”.
As for `CCCCCCCCCCCCS`, the AC50 in assay [1] is 29.3 µM (active); in assay [3], 14.2 µM (active); in assay [4], 20 µM (active); with CD40, CD40 (gene 958) [5] it was 20 µM (active); in [6], 20 µM (active); in assay [8] it was 20 µM (active). For the same compound, the AC50 in assay [10] is 33.3 µM (active); in assay [11], 3.97 µM (active); in [12], 31.4 µM (active); in assay [15], 20 µM (active); with CD38, CD38 (gene 952), 28.6 µM (active); in the assay with CD40, CD40 (gene 958) [16] it was 20 µM (active). Also, in the assay with CD69, CD69 (gene 969), the AC50 was 20 µM (active). Besides, the result in assay [2], in assay [7], in assay [9], in [13], in assay [14] and in [17] was inactive. Besides, the result in [18] was inactive.
